The list is not random: actives were taken first. Their share in the collection is about 3.8%.
HepG2 viability: HepG2 cytotoxicity, counter-screen for TGF-b inhibitors | HepG2 CAGA-GFP viability, ATP luminescence, 18 h | Potency, µM (titrated, usually from 46.1 µM), most hits filed as cytotoxic | 0.76% of 410,000 active | AID 588856
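CellTiter-Glo luminescence gave cytotoxicity after 18 hours at 37 degrees C. The cells were HepG2 CAGA-GFP in 1% FBS DMEM, stimulated with 500 pg/mL TGF-beta after compound addition. %Activity was normalised to no-cell wells (complete cell-killing) and DMSO (no toxicity), and curves were fitted and classified.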
Nrf2 block: blocks Nrf2 signaling; A549 ARE-Fluc reporter, luciferase luminescence, 18-24 h; Potency, µM (titrated, usually from 46 µM), actives largely listed as inhibitors; 2.1% of 360,000 active; AID 504444; note: nearly all actives have a fitted effect of over 60% in size
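Quantitative HTS in A549 cells stably bearing an antioxidant response element-firefly luciferase construct. Inhibition of Nrf2-driven transcription was scored by luminescence after 18-24 h of compound exposure at 37 °C.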
ATXN2 expr inh: inhibitors of ATXN2 expression | Potency, µM (doses to about 57 µM), actives largely listed as inhibitors | HEK-293 ATXN2-luciferase reporter, luminescence, 24 h | 0.72% of 360,000 active; note: nearly all actives have a fitted effect of over 55% in size
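qHTS (up to 57 uM final) was run with 24 h compound exposure of reporter cells at 37 °C. Each well was multiplexed: SteadyGlo luminescence measured ATXN2-luciferase expression after a fluorogenic Gly-Phe-AFC viability readout (25 uM final).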
ATXN viability: cell viability loss in ATXN counter-screen | 0.49% of 400,000 active | Potency, µM (doses to about 56.7 µM), hits mostly cytotoxic | S2 cells (HEK-293 line with an ATXN2-luciferase reporter) viability, CellTiter-Fluor protease fluorescence, 24 h; note: nearly all actives have a fitted effect of over 40% in size
A549 viability: A549 cytotoxicity, counter-screen for Nrf2 inhibitors. AID 504648. 0.16% of 390,000 active. A549 ARE-Fluc cells, CellTiter-Fluor viability, 18-24 h. Potency, µM (top dose mostly 46 µM), actives largely listed as inhibitors
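Cytotoxicity counterscreen: CellTiter-Fluor fluorescence was measured in A549 ARE_Fluc cells after 18-24 h of compound exposure in a concentration series. The subsequent BugLite luminescent read reports ARE-luciferase activity.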
TGFb SMAD3 inh: TGF-b pathway inhibition | Potency, µM (series often up to 46.1 µM), actives largely listed as inhibitors | AID 588855 | 1.2% of 410,000 active | HepG2 CAGA-GFP TGF-b/SMAD3 reporter, GFP fluorescence, 18 h; TGF-beta stimulated, 500 pg/mL final; note: nearly all actives have a fitted effect of over 65% in size
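Cell-based qHTS in HEPG2 carrying a CAGA-GFP Smad reporter; compounds added before 500 pg/mL final TGF-beta, 18 h incubation at 37 degrees C, GFP fluorescence quantified per cell by imaging cytometry.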
Large screens that a line does not name were inactive. Calls come from the whole dose curve; as a rule, active = well fitted curve in the direction sought with a large enough effect; inconclusive = small, poorly fitted or top-dose-only effect, or another doubt; inactive = no such curve, though single readings can be large; an effect the other way counts as inactive or inconclusive.

COc1ccc(S(=O)(=O)N2CCOCC2)cc1NC(=O)CN(C)Cc1c(F)cccc1Cl	Nrf2 block 20.6µM, TGFb SMAD3 inh inconclusive
Cc1cc(CN(C)Cc2ccc(OCC(O)CN(C)Cc3ccccc3)cc2)on1 (stereo unspecified)	none
COc1cccc(CN(C)C(=O)c2cccc(S(=O)(=O)N3CCN(Cc4ccccc4)CC3)c2)c1OC	Nrf2 block 10µM
C=CCNc1nc(N)c([N+](=O)[O-])c(Nc2ccccc2OC)n1	Nrf2 block 20.6µM
CCN1CCCC1CN(Cc1cc2ccc(C)cc2[nH]c1=O)C(=S)Nc1cccc(OC)c1 (stereo unspecified)	none
CCc1ccc(N(C(=O)c2snc(C(N)=O)c2N)C(C(=O)NCCC(C)C)c2c[nH]c3ccccc23)cc1 (stereo unspecified)	Nrf2 block inconclusive (no result: A549 viability)
NNC(=O)CSc1cccc2cccnc12	none
COc1ccc(-c2ccc3ncnc(N(C)Cc4csc(C)n4)c3c2)cc1OC	Nrf2 block 3.7µM (no result: HepG2 viability, ATXN2 expr inh, ATXN viability, TGFb SMAD3 inh)
O=C(CNC(=O)c1ccccc1)N/N=C/c1ccc([N+](=O)[O-])s1	HepG2 viability 14µM, Nrf2 block inconclusive, ATXN2 expr inh inconclusive, ATXN viability inconclusive, A549 viability inconclusive, TGFb SMAD3 inh 11µM
COc1ccc(C2CC(=O)N(Cc3ccc(F)cc3)c3ccccc3S2)cc1 (stereo unspecified)	Nrf2 block inconclusive, ATXN2 expr inh inconclusive, ATXN viability inconclusive, TGFb SMAD3 inh 16µM
O=C(CSc1nncc2ccccc12)N1CCCCC1	Nrf2 block 10µM
Cc1ccc(C2C=C(c3ccccc3)Nc3nc(NS(=O)(=O)c4ccc(C)cc4)nn32)cc1 (stereo unspecified)	none (no result: Nrf2 block, ATXN2 expr inh, ATXN viability)
CC1OC(CC(=O)O)CC2=C1C(=O)c1c(O)cccc1C2=O (stereo unspecified)	HepG2 viability 0.5µM, Nrf2 block 21µM, ATXN2 expr inh 1.2µM, ATXN viability 0.95µM, A549 viability 15µM, TGFb SMAD3 inh inconclusive
Oc1ccccc1/C=N/Nc1nccnc1Cl	Nrf2 block inconclusive, ATXN2 expr inh inconclusive, ATXN viability inconclusive
COc1ccc(NC(=O)c2cccc(N3C(=O)C4C5C=CC(C6CC56)C4C3=O)c2)cc1 (stereo unspecified)	Nrf2 block 21µM, ATXN viability inconclusive
C/C=C(\C)C(=O)OC1[C@H](OC(C)=O)C2(CO)C(CC1(C)C)C1=CCC3C4(C)CCC(O[C@@H]5O[C@H](C(=O)O)[C@@H](O[C@@H]6O[C@H](CO)[C@@H](O)[C@H](O)[C@H]6O)[C@H](O)[C@H]5O[C@H]5O[C@H](CO)[C@@H](O)[C@H](O)[C@H]5O)[C@](C)(CO)C4CCC3(C)[C@]1(C)C[C@H]2O (stereo partly specified)	Nrf2 block 18µM, ATXN2 expr inh 8.9µM, ATXN viability 14µM, A549 viability inconclusive, TGFb SMAD3 inh 4.5µM
Cc1ccccc1Cn1c(=O)n(CCCCC(=O)NCc2ccccc2Cl)c(=O)c2ccccc21	none
O=C(Nc1cccc(-c2ccc(N3CCCCC3)nn2)c1)C(F)(F)F	HepG2 viability 8.9µM, Nrf2 block inconclusive, ATXN viability inconclusive (no result: ATXN2 expr inh)
COc1cc(OC)c(NS(=O)(=O)c2ccc3c(c2)CCCN3C(C)=O)cc1Cl	none (no result: Nrf2 block, ATXN2 expr inh, ATXN viability)
OC(COc1ccc(Br)cc1)CN1CCN(c2ccccc2)CC1 (stereo unspecified)	none
CS(=O)(=O)c1ccc(C(=O)Nc2ccc(Cl)c(-c3ccccn3)c2)c(Cl)c1	none (no result: HepG2 viability, Nrf2 block, ATXN viability, A549 viability, TGFb SMAD3 inh)
CN(C)C(CNC(=O)c1cccc(S(=O)(=O)N2CCN(c3ccc(F)cc3)CC2)c1)c1ccccc1 (stereo unspecified)	Nrf2 block inconclusive, ATXN2 expr inh inconclusive, TGFb SMAD3 inh inconclusive
Cc1ccccc1C(=O)Nc1scc(-c2ccc(Br)cc2)c1C(=O)O	Nrf2 block 8.2µM, ATXN viability inconclusive
O=C(Nc1ccc(S(=O)(=O)N2CCCCC2)cc1)c1ccc(Cl)nc1	Nrf2 block 18.4µM, TGFb SMAD3 inh inconclusive
Cc1cn2c(=O)c(S(=O)(=O)NCCc3ccccc3)c(C)nc2s1	none (no result: ATXN2 expr inh, ATXN viability)
Cc1ccc(-c2cc(C(=O)N/N=C/c3ccc([N+](=O)[O-])o3)c3ccccc3n2)o1	HepG2 viability 11µM, Nrf2 block 21µM, A549 viability inconclusive, TGFb SMAD3 inh 14µM
COc1cc2oc3ccc(C#Cc4ccccn4)cc3c(=O)c2cc1OC	ATXN viability inconclusive
CCn1c(SCC(=O)Nc2nc3ccccc3s2)nc2c(c1=O)SC(C)C2 (stereo unspecified)	A549 viability inconclusive, TGFb SMAD3 inh inconclusive (no result: Nrf2 block)
CCOC(=O)c1ccc(NC(=O)Cn2ncc(Cl)c(Cl)c2=O)cc1	HepG2 viability 15.8µM, Nrf2 block inconclusive, ATXN2 expr inh inconclusive, ATXN viability inconclusive, TGFb SMAD3 inh inconclusive
NC(=S)N=Nc1c(O)n(Cc2ccccc2)c2ccccc12	none
